D1 potentiator = enhances dopamine response at the human D1 receptor; P21728; HEK293 TREx D1 cells, calcium flux, dopamine EC20 potentiation; potentiation, % at 10 µM; 360,000 compounds, 0.036% hits; AID 504651; in the data active means potentiation above about 30%; further: 0% is about no effect
TRHR enhancer = allosteric enhancers of human TRH receptor; P34981; TRHR cells, fluo-8 calcium fluorescence, EC20 TRH enhancement; enhancement, % at 2 µM; 360,000 compounds, 0.66% hits; in the data active means enhancement above about 30%; further: 0% is about no effect
Target sequence (P34981 whole entry, looked up): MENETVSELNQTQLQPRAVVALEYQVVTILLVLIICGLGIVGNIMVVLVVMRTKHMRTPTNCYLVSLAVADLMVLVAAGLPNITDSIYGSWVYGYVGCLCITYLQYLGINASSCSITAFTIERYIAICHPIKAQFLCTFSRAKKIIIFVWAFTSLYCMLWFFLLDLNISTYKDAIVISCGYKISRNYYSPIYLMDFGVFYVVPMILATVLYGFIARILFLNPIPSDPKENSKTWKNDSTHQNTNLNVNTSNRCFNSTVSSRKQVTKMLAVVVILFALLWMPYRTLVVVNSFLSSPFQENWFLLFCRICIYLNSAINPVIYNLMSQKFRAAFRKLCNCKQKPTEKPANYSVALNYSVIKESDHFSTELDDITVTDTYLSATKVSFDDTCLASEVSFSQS
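TRHR-expressing cells loaded with fluo-8 calcium dye were read kinetically (ex 480/em 530) during compound addition, then stimulated with an EC20 of TRH (10 nM final). Enhancement of the Gq-mediated intracellular calcium response was scored.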
D1 ag = agonists of human D1 dopamine receptor; 360,000 compounds, 1% hits; P21728; activation, % at 2 µM; HEK293 T-REx D1 cells, calcium flux, agonist mode; further: 0% is about no effect
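Inducible HEK293 T-REx D1 cells, force-coupled to calcium signalling, were plated at 4000 cells/well with tetracycline and held overnight at 30 C. After no-wash calcium dye loading, compound-evoked calcium rise over 180 s flagged agonists.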
TRHR ag = TRH receptor (human) agonism. 360,000 compounds, 0.18% hits. AID 493084. activation, % at 2 µM. TRHR cells, calcium flux fluo-8, FDSS agonist mode; further: 0% is about no effect
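TRHR-expressing cells loaded with fluo-8 calcium dye; 23 nL library compound pin-transferred, kinetic FDSS fluorescence (Ex 480/Em 530) recorded about 180 s for agonist-induced calcium release, before a 10 nM TRH EC20 addition for potentiator mode.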
D1 antag = human D1 dopamine receptor antagonism; P21728; HEK293 TREx D1 cells, calcium flux, dopamine EC80; stronger effect = lower value; activity change, negative = inhibition, % at 10 µM; 360,000 compounds, 3.2% hits; AID 504652; in the data active means activity change below about -30%; further: on the % scale 0 is the no-effect control and ±100 the full control effect
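HEK293 T-REx cells expressing inducible, force-coupled D1 receptor; no-wash Ca dye, 30–90 min RT. Cmpd → 180 s read at 1 Hz → EC80 DA → 180 s read.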
Numbers without * were called inactive; . = no result given; ! = a repeat was not active. An excerpt weighted towards active compounds, which were near 4.6% of everything screened. Unless noted, no stated cut-off is given here; in the data, active means activation above about 30%; inactive means the rest.

SMILES	D1 potentiator	TRHR enhancer	D1 ag	TRHR ag	D1 antag
COc1ccccc1N1N=C(c2ccc([N+](=O)[O-])cc2)CC1c1ccccc1 (stereo not drawn)	-3.9	2.3	62.5*	24.2	-6.2
COc1ccc(NC(=O)CCS(=O)(=O)c2ccc(Br)s2)cc1	-4.3	3.9	0.1	-0.8	-37.4*
CCN(CC)CCn1c(=N)n(CCOc2ccccc2Cl)c2ccccc21	-1.6	5.4	52.7*	-0.7	-6.6
CC1CN(C(=O)N2CCC(C(=O)NCc3cccs3)CC2)c2cc(Cl)ccc2O1 (stereo not drawn)	1.4	-3.7	1.5	-0.2	9.4
COc1ccc(C(=O)N2CCc3cc4c(cc3C2C)OCCCO4)cc1 (stereo not drawn)	-1.9	-6.8	-0.9	1.4	1.1
COc1ccc(Cn2ccnc2SCC(=O)NC2CCCC2)cc1	3.9	-5.2	6.0	0.4	-67.1*!
CCP(=O)(c1cccc([N+](=O)[O-])c1)c1cccc([N+](=O)[O-])c1	-3.5	3.2	2.9	0.4	-8.0
Cc1cc(C(=O)COc2cccc3cccnc23)c(C)n1C	0.1	5.8	-4.5	-1.0	0.9
CCOc1ccc(CNC(=O)CCCn2c(=O)c3cccn3c3ccc(F)cc32)cc1	5.0	-0.8	4.4	0.1	-3.6
Cc1ccc2oc(-c3ccc(Cl)c(NC(=O)c4cc5ccccc5o4)c3)nc2c1	-1.8	0.8	4.7	1.2	16.3
Cc1ccc(C)c(N2CCN(C(=S)NC3CCCCC3)CC2)c1	-7.3	0.8	0.3	0.0	0.9
Cn1c(=O)c2c(nc(NCCO)n2CCc2ccccc2)n(C)c1=O	-6.1	-2.3	2.1	0.4	-79.5*
CCOC(=O)c1[nH]c(C)c(C(=O)OC)c1C	-5.5	-8.5	1.0	-0.1	-1.1
COc1ccc(C(=O)Nc2ccccc2N2CCOCC2)cc1[N+](=O)[O-]	0.4	-0.2	0.9	0.1	-32.1*
CCNc1ccc2noc3c2c1C(=O)c1ccccc1-3	3.2	30.6*	313.5*	121.6*	-43.9*
CC1c2cc3c(cc2CCN1C(=O)c1ccc(Br)cc1)OCCCO3 (stereo not drawn)	-8.9	-8.2	1.0	0.1	-47.2*
Nc1c(C(=O)NCc2ccccc2)nnn1Cc1cccc(Br)c1	-0.8	0.5	2.2	-0.2	1.9
COc1ccc(C(=O)N/C(=C\c2ccc([N+](=O)[O-])cc2)C(=O)NC(CCSC)C(=O)O)cc1 (stereo not drawn)	0.2	-7.9	110.6*	22.3	-33.1*
COc1ccc(-n2c(=O)[nH]cc(C(=O)N3CCCc4ccccc43)c2=O)cc1	-3.1	0.2	2.4	-0.8	-30.8*
Cn1cc(CN2CCN(CCO)CC2)c(-c2ccc(Oc3ccccc3)cc2)n1	2.6	5.7	5.1	1.0	-3.3
COc1cc2[nH]cc(C(=O)NCc3ccccc3)c(=O)c2cc1OC	-6.2	-4.4	2.6	0.1	0.5
Cc1cc(C)cc(NC(=O)c2cccc(C(=O)Nc3cc(C)cc(C)c3)c2)c1	-0.5	2.3	-0.3	0.3	3.1
O=C(NC1CCN(Cc2ccccc2)CC1)c1ccccc1	-21.1	-4.6	1.6	-0.1	-18.7
COC(=O)C1(C)CCc2cc(OC)ccc2C1=O (stereo not drawn)	5.3	1.8	0.1	-0.2	-46.0*
CCCCC(=O)Nc1ccnc(-c2cccnc2)n1	-2.4	0.6	220.4*	0.2	-86.4*
SMILES	D1 potentiator	TRHR enhancer	D1 ag	TRHR ag	D1 antag
Cc1ccccc1NC(=O)c1c(NC(=O)C(F)(F)F)sc2c1CCCCC2	-0.6	12.4	35.4*	3.0	-20.9
CCOC(=O)c1c(S(=O)(=O)N2CCC(C(=O)Nc3ccc(C)cc3C)CC2)c(C)n(C)c1C	-0.8	2.9	0.9	-0.4	-11.2
CCn1cc(C(=O)N2CCN(c3ccccc3OC)CC2)c(=O)c2cc(S(=O)(=O)N3CCC(C)CC3)ccc21	0.9	-1.3	1.8	-1.3	10.8
CSc1ccc(C2c3c(oc4cc(C)cc(C)c4c3=O)C(=O)N2CCO)cc1 (stereo not drawn)	-0.8	4.8	0.0	0.8	-46.4*
O=C(NC(=S)NNC(=O)c1ccc(Cl)cc1Cl)c1cccnc1	-4.0	5.6	0.5	-0.2	-15.7
CC(=O)c1ccc(N2CCN(C(=O)c3ccc(OCc4c(C)noc4C)cc3)CC2)cc1	-2.4	-2.4	7.5	-0.7	-32.3*
O=C1CCCC2=C1C(c1ccco1)Nc1ccc3ccccc3c12 (stereo not drawn)	-17.9	25.5	7.9	-0.2	-36.3*
O=C(Cc1cccs1)Nc1cccc(-c2nc3ccccc3o2)c1	-0.1	-0.5	2.4	4.5	-46.5*
CCc1ccc(NC(=O)CSc2nc3c(sc4ccccc43)c(=O)n2CCCOC(C)C)cc1	-3.0	4.7	3.9	0.0	-35.4*
O=S1(=O)c2ccccc2N(Cc2ccccc2F)c2ccccc21	-4.0	-3.1	12.6	-0.4	2.9
Cc1ccc(-c2c(C)n3c4c(=O)n(C)c(=O)n(C)c4nc3n2CCCO)cc1	-2.5	-1.3	-1.0	-1.7	3.4
COc1ccccc1CCNC(=O)Cc1c(C)c2cc(Cl)c(O)cc2oc1=O	0.5	11.6	0.5	0.3	13.8
Cc1cc(C)c(S(=O)(=O)Nc2ccc(-c3ccc(N4CCCCCC4)nn3)cc2)c(C)c1	0.9	-0.3	2.2	0.5	9.9
CC(=O)Nc1ccnc(-c2cccnc2)n1	0.0	1.2	0.1	0.8	-4.0
Cc1nn2c(=O)cc(COc3ccc(/C=C(\C#N)C(=O)Nc4ccc(F)cc4)cc3)nc2s1	-0.9	-8.0	0.0	0.7	-11.7
Cc1cccc(Cn2c(CN3CCC(C(=O)NCCc4ccccc4)CC3)cc3ccccc32)c1	-1.9	7.0	7.9	0.7	-0.6
CCC(C)NC(=O)C1CCN(C(=O)c2cc3sccc3n2Cc2ccc(Cl)cc2)CC1 (stereo not drawn)	-5.2	-3.6	7.9	-0.1	-40.0*
Cc1ccc(-c2cc3ccccc3nc2N)cc1	-26.7	0.7	6.1	3.0	-97.8*
N=C1SC(c2ccccc2)C(=O)N1c1ncc(Cc2ccccc2Cl)s1 (stereo not drawn)	-5.5	-1.5	0.9	-0.5	-43.2*
Cc1cc(Br)ccc1NC(=O)CN1C(=O)C2C3CC(c4ccccc4)C(C3)C2C1=O (stereo not drawn)	-8.3	-5.1	1.0	1.5	-39.3*
CCCCN(C)CCNC(=O)c1c2c(nc3ccccc13)C(=O)N(C1CCCCC1)C2	0.3	-0.7	0.5	0.1	1.7
COc1ccc(/C=C(\NC(=O)c2ccc(OC)cc2)C(=O)NC(CCSC)C(=O)O)cc1 (stereo not drawn)	-10.2	-1.6	1.1	-0.1	-2.7
COc1cc(/C=C/c2ccc3cccc(OC)c3n2)c(OC(C)=O)c([N+](=O)[O-])c1	-8.1	-2.5	4.2	0.0	-32.4*
O=C(C(=O)N1CCN(c2ccccc2F)CC1)c1c[nH]c2ccccc12	-2.5	9.4	4.3	0.5	-83.3*

High-throughput results as filed in PubChem.
